Data on 18 molecules can be found in PubChem BioAssay AID651642 (Sanford-Burnham Center for Chemical Genomics, 2012).

Molecules are shown by their SMILES. Active and inactive are the calls of the source.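 How the source made its calls: active means average half-effect concentration of 10 µM or less in every one of the four cell panels; inactive means the rest.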

This experiment deals with H9c2. Description: cardiomyocyte survival under oxidative or metabolic stress – cell-based, panel, H9c2 and HL-1, H2O2, 2-deoxyglucose, ATP luminescence, SAR follow-up (AID 651642). The conditions noted are these: H9c2/HL-1 cardiomyocyte 2-deoxyglucose damage, mean of runs, with 2-deoxyglucose.
For the molecule `COc1cc(-c2cc(C(=O)Nc3cccc(C(C)=O)c3)c3cc(C)ccc3n2)cc(OC)c1OC`, the result was inactive.

For the molecule `COc1cc(-c2cc(C(=O)Nc3cccc(C#N)c3)c3ccccc3n2)cc(OC)c1OC`, the result was inactive.

`COc1cc(-c2cc(C(=O)Nc3cccc(C(=O)NC4CC4)c3)c3ccccc3n2)cc(OC)c1OC`: the molecule was classed as inactive.

`COc1ccc2c(c1OC)C(=O)N1c3ccccc3C(=O)N(Cc3ccc(C)cc3C)C21` (stereo not drawn): the outcome was inactive.

Take `CCOC(=O)c1cccc(NC(=O)CNC(=O)c2cc(-c3cc(OC)c(OC)c(OC)c3)nc3ccc(C)cc23)c1`: the outcome was active.

Regarding `COc1cc(-c2cc(C(=O)Nc3cccc(C(C)=O)c3)c3cccc(Cl)c3n2)cc(OC)c1OC`, the molecule was called inactive.

With `COc1cc(-c2cc(C(=O)NCC(=O)Nc3ccc(C(C)=O)cc3)c3cc(C)ccc3n2)cc(OC)c1OC`, the molecule was classed as active.

As to `COc1cc(-c2cc(C(=O)Nc3cccc(C(=O)N(C)C)c3)c3ccccc3n2)cc(OC)c1OC`, the result was inactive.

In the case of `COc1ccc(NC(=O)CNC(=O)c2cc(-c3cc(OC)c(OC)c(OC)c3)nc3ccccc23)cc1`, the molecule was called inactive.

Take `COc1cc(-c2cc(C(=O)Nc3cccc(C(C)=O)c3)c3ccc(Cl)cc3n2)cc(OC)c1OC`: the call was inactive.

In the case of `COC(=O)CNC(=O)c1cccc(NC(=O)c2cc(-c3cc(OC)c(OC)c(OC)c3)nc3ccccc23)c1`, the call was active.

On to `COc1ccc2nc(-c3cc(OC)c(OC)c(OC)c3)cc(C(=O)Nc3cccc(C(C)=O)c3)c2c1`, for which the call was inactive.

For `COc1ccc2c(c1OC)C(=O)N1c3ccccc3C(=O)N(Cc3ccc(C)cc3)C21` (stereo not drawn), the outcome was inactive.

With `COc1cc(-c2cc(C(=O)NCC(=O)Nc3cccc(C(C)=O)c3)c3cc(C)ccc3n2)cc(OC)c1OC`, the call was inactive.

As for `COc1cc(-c2cc(C(=O)NCC(=O)Nc3ccc(C(C)=O)cc3)c3cc(F)ccc3n2)cc(OC)c1OC`, the result was inactive.

Consider `COc1cc(-c2cc(C(=O)Nc3cccc(C(=O)Nc4ccccc4)c3)c3ccccc3n2)cc(OC)c1OC`, for which the molecule was classed as active.

`COc1ccc2c(c1OC)C(=O)N1c3ccccc3C(=O)N(Cc3ccccc3Cl)C21` (stereo not drawn): the molecule was classed as inactive.

For the molecule `CCOC(=O)c1cccc(NC(=O)CNC(=O)c2cc(-c3cc(OC)c(OC)c(OC)c3)nc3ccc(Br)cc23)c1`, the outcome was active.
